Results as given in PubChem BioAssay AID1159580 (chemical genetic matrix, 2015).
Values joined by “and” are separate entries in the source; they are usually repeats but may differ in a detail not shown here. Identical values can stand only once. Out of some 5,500 compounds screened, about 2,000 (36%) were called active. Roughly 18% stayed inconclusive and do not appear here. No stated cut-off is given here; in the data, active means normalized growth mostly below about 0.91 (no sharp cut-off); inconclusive means no clear call, values can overlap the other calls; inactive means mostly above about 0.92. The list shows a part of the results.

Experiment: chemical genetic growth profiling, strain panel (AID 1159580);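 further: tested at 20 µM; growth read once vehicle control cultures reached saturation at 30 °C; 1 = growth at the plate median or of vehicle wells; lower values mean less growth of the strain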
Details: S. cerevisiae deletion strains, growth OD

Measured: normalized growth

O=C1c2ccccc2C(=O)C1c1ccccc1
inactive: locus YAL013W, strain DEP1, active compounds read low 0.975 | locus YAL021C, strain ccr4, active compounds read low 1.01 | locus YAL026C, strain drs2, active compounds read low 1 | locus YAL030W, strain snc1, active compounds read low 1 | locus YBL061C, strain skt5, active compounds read low 0.998 | locus YBR009C, strain hhf1, active compounds read low 1.01 | locus YBR021W, strain FUR4, active compounds read low 1 | locus YBR023C, strain chs3, active compounds read low 1 | locus YBR171W, strain sec66, active compounds read low 0.957 | locus YBR229C, strain ROT2, active compounds read low 1 and 0.94 | locus YBR231C, strain swc5, active compounds read low 1.01 | locus YBR279W, strain paf1, active compounds read low 0.993 | locus YCL011C, strain gbp2, active compounds read low 1 | locus YCL016C, strain dcc1, active compounds read low 1.01 | locus YCL029C, strain bik1, active compounds read low 1.01 | locus YCL061C, strain MRC1, active compounds read low 1 and 0.995 | locus YCL069W, strain vba3, active compounds read low 0.995 | locus YCR088W, strain abp1, active compounds read low 0.988 | locus YDL005C, strain med2, active compounds read low 1 | locus YDL035C, strain GPR1, active compounds read low 1.01 | locus YDL040C, strain nat1, active compounds read low 1 | locus YDL074C, strain BRE1, active compounds read low 1 | locus YDL101C, strain DUN1, active compounds read low 1.01 and 0.909 | locus YDL134C, strain PPH21, active compounds read low 1.01 | locus YDL185W, strain tfp1, active compounds read low 0.991 | locus YDL192W, strain arf1, active compounds read low 1.01 | locus YDR001C, strain nth1, active compounds read low 0.981 | locus YDR069C, strain doa4, active compounds read low 0.996 | locus YDR101C, strain arx1, active compounds read low 1 | locus YDR137W, strain rgp1, active compounds read low 0.995 | locus YDR150W, strain NUM1, active compounds read low 0.998 and 1.01 | locus YDR159W, strain sac3, active compounds read low 1.01 | locus YDR162C, strain NBP2, active compounds read low 0.995 | locus YDR195W, strain ref2 0.997 | locus YDR297W, strain sur2, active compounds read low 0.993 | locus YDR318W, strain mcm21, active compounds read low 1.01 | locus YDR334W, strain swr1, active compounds read low 0.996 | locus YDR335W, strain msn5, active compounds read low 0.995 | locus YDR388W, active compounds read low 1.02 | locus YDR392W, strain spt3, active compounds read low 0.918 | locus YDR502C, strain sam2, active compounds read low 1 | locus YEL003W, strain gim4, active compounds read low 0.991 | locus YEL037C, strain rad23, active compounds read low 0.992 | locus YEL061C, strain CIN8 (second series), active compounds read low 0.986 | locus YEL061C, strain CIN8, active compounds read low 0.998 and 0.977 | locus YER015W, strain faa2, active compounds read low 1.01 | locus YER016W, strain bim1, active compounds read low 1 | locus YER110C, active compounds read low 1.01 | locus YER111C, strain swi4, active compounds read low 0.999 | locus YER155C, strain BEM2 (second series), active compounds read low 1 | locus YER155C, strain BEM2, active compounds read low 0.989 | locus YER167W, strain BCK2, active compounds read low 0.997 | locus YFR010W, strain ubp6, active compounds read low 1 | locus YGL078C, strain dbp3, active compounds read low 0.99 | locus YGL086W, strain mad1, active compounds read low 0.997 | locus YGL167C, strain pmr1, active compounds read low 1 | locus YGL173C, strain kem1, active compounds read low 1.02 | locus YGL227W, strain vid30, active compounds read low 0.978 | locus YGL240W, strain doc1, active compounds read low 1.01 | locus YGL248W, strain PDE1, active compounds read low 1 | locus YGL253W, strain hxk2, active compounds read low 0.998 | locus YGR078C, strain PAC10, active compounds read low 0.942 | locus YGR135W, strain pre9, active compounds read low 1.01 | locus YGR229C, strain SMI1, active compounds read low 1.01 and 1.05 | locus YGR252W, strain gcn5, active compounds read low 0.998 | locus YHR013C, strain ard1, active compounds read low 0.974 | locus YHR027C, strain rpn1, active compounds read low 0.997 | locus YHR030C, strain SLT2, active compounds read low 1 and 0.957 and 0.982 | locus YHR079C, strain IRE1 (second series), active compounds read low 1.01 | locus YHR079C, strain IRE1, active compounds read low 0.95 | locus YHR087W, strain rtc3, active compounds read low 0.923 | locus YHR094C, strain hxt1, active compounds read low 1.01 | locus YHR129C, strain ARP1, active compounds read low 0.992 | locus YHR142W, strain chs7, active compounds read low 1 | locus YHR200W, strain rpn10, active compounds read low 1.01 | locus YIL066C, strain RNR3, active compounds read low 1.01 | locus YIL073C, strain SPO22, active compounds read low 1.03 | locus YIL125W, strain kgd1, active compounds read low 0.989 | locus YIR030C, strain dcg1, active compounds read low 1 | locus YJL092W, strain hpr5, active compounds read low 0.983 | locus YJL095W, strain BCK1 (second series), active compounds read low 1 | locus YJL095W, strain BCK1, active compounds read low 0.984 and 0.97 | locus YJL115W, strain asf1, active compounds read low 0.99 | locus YJL129C, strain trk1, active compounds read low 0.978 | locus YJL134W, strain LCB3, active compounds read low 0.993 | locus YJL154C, strain vps35, active compounds read low 0.991 | locus YJL164C, strain tpk1, active compounds read low 1 | locus YJL166W, strain qcr8, active compounds read low 1.01 | locus YJL168C, strain set2, active compounds read low 1.01 | locus YJL187C, strain SWE1 (second series), active compounds read low 1 | locus YJL187C, strain SWE1, active compounds read low 1 | locus YJR043C, strain POL32, active compounds read low 1.01 and 0.982 | locus YJR066W, strain TOR1, active compounds read low 0.92 | locus YJR075W, strain HOC1, active compounds read low 1.01 and 0.971 | locus YKL009W, strain mrt4, active compounds read low 0.974 | locus YKL068W, active compounds read low 0.989
